This is part of a sample that, as a whole, favours compounds with a hit. Of some 83,000 tested, about 20% had one in any assay.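 96-well plates, one dose, 48 hours. Percent growth reported; active if below 10.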 Values without a mark were called inactive. The source made the active and inactive calls.
Key:
Assay in all cases: NCI-60 one-dose screen, 48 h (100 = growth as untreated, 0 = no growth, -100 = all killed)
Settings in all cases: 10 µM unless noted
T-47D breast = tested on: T-47D breast
BT-549 breast = tested on: BT-549 breast
MDA-MB-435 melanoma = tested on: MDA-MB-435 melanoma
SW-620 colon = tested on: SW-620 colon
MCF7 breast = tested on: MCF7 breast
HCT-116 colon = tested on: HCT-116 colon
HCC-2998 colon = tested on: HCC-2998 colon
KM12 colon = tested on: KM12 colon

Structure (SMILES)	growth (T-47D breast)	growth (BT-549 breast)	growth (MDA-MB-435 melanoma)	growth (SW-620 colon)	growth (MCF7 breast)	growth (HCT-116 colon)	growth (HCC-2998 colon)	growth (KM12 colon)
COc1cc(OC)cc(-c2n/c(=C\c3c(O)[nH]c4ccc(Cl)cc34)cc3c2=Nc2ccccc2-3)c1	84.9%	97.2%	99.3%	-1.36% (active)	24.3%	2.45% (active)	103%	22.8%
COc1ccc2[nH]cc(/C=C3\C(=O)Nc4ccccc43)c2c1	36.6%	48.5%	-41.6% (active)	11.4%	16.3%	17.9%	36%	13.7%
Clc1ccc2c(c1)-c1ccccc1C1=NCCN12	29.6%	71.5%	29.4%	22.5%	10.6%	21%	40.7%	33.3%
COC(=O)/C=C/c1cc(OC(C)=O)c2c(c1)[C@@H](C(=O)OC)[C@H](c1ccc(OC(C)=O)c(OC(C)=O)c1)O2	74.7%	13.5%	-64.8% (active)	15.7%	15.6%	6.38% (active)	22.2%	5.97% (active)
CC(=O)[C@H]1CC[C@H]2[C@@H]3CC[C@H]4CC=CC[C@]4(C)[C@H]3CC[C@]12C	95.2%	102%	101%	101%	114%	84.8%	97.2%	113%
CCCCCCCCCCCCCC[N+](C)(C)CCCCCCCCCCCCCC	57.5%	92.3%	39.4%	76%	77.3%	51.4%	62.1%	76.2%
Nc1ncnc2c1N=C(c1ccc(F)cc1)CC(c1sc(Cl)nc1Cl)N2 (stereo unspecified)	88.3%	78%	102%	101%	86.6%	91.1%	101%	105%
CN(C)c1ccc(/C=N/Nc2nnc3n2N=C(c2ccc(Cl)cc2)CS3)cc1	84.2%	90.3%	97.5%	102%	77.4%	99%	106%	101%
Cc1ccc(-c2nc3ccccc3c(=O)n2/N=C/c2cccc3ccccc23)cc1	42.6%	80.1%	69.2%	93.9%	62.9%	71.5%	80.5%	69.1%
CCOC(=O)c1ccccc1SC(C[N+](=O)[O-])c1ccccc1 (stereo unspecified)	60.6%	88.4%	-58.1% (active)	55.8%	1.05% (active)	3.98% (active)	8.62% (active)	91.6%
COCCOCCOCc1n(Cc2ccc3ccccc3n2)c2ccccc2[n+]1Cc1ccc2ccccc2c1	4.77% (active)	-9.56% (active)	-21.9% (active)	12.4%	4.87% (active)	7.79% (active)	12.8%	-41.5% (active)
CCOc1cccc(/C=N/NC(=O)Cc2ccc(Nc3ccnc(C(F)(F)F)c3)cc2)c1O	15.7%	40.7%	40.3%	21.5%	5.26% (active)	20.9%	37.4%	30.1%
CCCCCCCCCCC(C(O)c1ccccc1)N1CCCCC1 (stereo unspecified)	-33.7% (active)	79.7%	-54.3% (active)	-30.8% (active)	-65.4% (active)	14.7%	49.1%	8.17% (active)
CC(CN1CCN(CCOCCO)CC1)CN1c2ccccc2Sc2ccc(Cl)cc21 (stereo unspecified)	62.7%	79.1%	22.4%	63.6%	55.6%	37.5%	39.5%	28%
CCN(CC)CCNc1c(C)cc(CO)c(Cl)c1C	112%	104%	106%	105%	75%	104%	107%	113%
CCCCNCC(O)c1cc2c(Cl)cc(Cl)cc2c2cc(C(F)(F)F)ccc12 (stereo unspecified)	-74.6% (active)	11.9%	-52.7% (active)	-68.2% (active)	-83.5% (active)	-91.7% (active)	-72% (active)	-89.4% (active)

Structure (SMILES)	growth (T-47D breast)	growth (BT-549 breast)	growth (MDA-MB-435 melanoma)	growth (SW-620 colon)	growth (MCF7 breast)	growth (HCT-116 colon)	growth (HCC-2998 colon)	growth (KM12 colon)
Oc1ccc(CCCCCCc2ccc(O)cc2)cc1	65%	50.3%	71.4%	58.1%	35.9%	66.8%	92.3%	59%
CCc1ccc(Nc2cc(C)c3ccc(O)cc3n2)cc1	55.3%	88.3%	28.5%	78.5%	63.9%	56.8%	-59.8% (active)	53.9%
CC(OC(=O)Nc1cccc(Cl)c1)C(=O)O (stereo unspecified)	93.2%	113%	82.8%	99.5%	99.7%	97.2%	99.8%	101%
COc1ccc(/C=C/C(=O)c2ccc(NC(=O)CSc3nnc(-c4ccc(Cl)cc4)n3-c3ccccc3)cc2)cc1	77.2%	93%	94.4%	110%	70.3%	36.4%	103%	94.5%
COc1cc(C)c2c(=O)c3c(oc2c1)C(=O)c1c(O)c(OC)cc(O)c1C3=O	0.298% (active)	11.7%	16.3%	16.9%	7.86% (active)	7.58% (active)	1.73% (active)	14.6%
COc1ccc(/C=C2\Cc3c(Br)cccc3C2=O)c(OC)c1	77.3%	69.6%	7.83% (active)	43.2%	55.6%	15%	84.1%	46.8%
CCCCn1c(C)nc2cc(Nc3nc(Cl)nc4nc[nH]c34)ccc21	39.3%	72.3%	90.1%	90.4%	75.4%	83.6%	102%	97.3%
CCOC(=O)c1sc2nc(-c3cc4ccccc4o3)cc(-c3ccc(Cl)cc3)c2c1N	103%	148%	222%	96.8%	110%	105%	109%	99.7%
CCN(CC)C(Cl)=Nc1ccc(Cl)cc1	102%	112%	100%	102%	101%	98.1%	101%	107%
COc1ccc2c(c1)CCCC21C(=O)Nc2ccccc21 (stereo unspecified)	85.2%	101%	101%	107%	95.7%	102%	112%	97.5%
CCCc1cc2c(cc1CN(Cc1cc3c(cc1CCC)OCO3)C(=N)OCC)OCO2	84.7%	80.4%	103%	81%	86.5%	41.2%	90.5%	92.8%
CCCCC(CCc1ccccn1)C(=O)c1ccccc1 (stereo unspecified)	100%	108%	111%	112%	105%	109%	111%	136%
C=CCn1c(SCC(=O)Nc2ccc(C(=O)/C=C/c3ccc(Cl)cc3)cc2)nnc1-c1ccc(Cl)cc1	76%	82.5%	96.7%	97.9%	43.2%	-17.8% (active)	90.4%	94.2%
COc1ccc2nc(NC(=O)/C(=C/c3cc(OC)c(OC)c(OC)c3)c3ccc(OC)c(OC)c3)sc2c1	74.4%	101%	101%	102%	87.1%	96.3%	113%	101%
NC(N)=N/N=C\c1cccc(OCc2ccccc2)c1	26.6%	94.1%	35.1%	36%	47.2%	41.9%	4.51% (active)	68.3%
CCCCNCC(O)c1cc(-c2ccc(C(F)(F)F)cc2)nc(-c2ccc(C(F)(F)F)cc2)c1 (stereo unspecified)	-80.3% (active)	-31.2% (active)	-68.6% (active)	-82.1% (active)	-84.8% (active)	-88.5% (active)	-75.8% (active)	-89.2% (active)

Source: PubChem BioAssay (NCI)
